Measured values: PubChem BioAssay (NCATS)
Results filed as inconclusive are left out. Entries that show only a call come without a potency. Active and inactive are the calls of the source. Unless noted, the call rests on the fitted dose curve; in most records, active means well fitted curve in the direction sought with a large enough effect; inconclusive means small, poorly fitted or top-dose-only effect, or another doubt; inactive means no such curve, though single readings can be large; an effect the other way counts as inactive or inconclusive.

Assays:
[1] = biological target: Pyruvate kinase PKM (Homo sapiens) (UniProt P14618); test: qHTS Assay for Activators of Human Muscle Pyruvate Kinase (AID 954; active means well fitted curve in the direction sought with a large enough effect, not every such curve was filed as active)
Chain of Pyruvate kinase PKM (Homo sapiens) (P14618 whole entry, looked up): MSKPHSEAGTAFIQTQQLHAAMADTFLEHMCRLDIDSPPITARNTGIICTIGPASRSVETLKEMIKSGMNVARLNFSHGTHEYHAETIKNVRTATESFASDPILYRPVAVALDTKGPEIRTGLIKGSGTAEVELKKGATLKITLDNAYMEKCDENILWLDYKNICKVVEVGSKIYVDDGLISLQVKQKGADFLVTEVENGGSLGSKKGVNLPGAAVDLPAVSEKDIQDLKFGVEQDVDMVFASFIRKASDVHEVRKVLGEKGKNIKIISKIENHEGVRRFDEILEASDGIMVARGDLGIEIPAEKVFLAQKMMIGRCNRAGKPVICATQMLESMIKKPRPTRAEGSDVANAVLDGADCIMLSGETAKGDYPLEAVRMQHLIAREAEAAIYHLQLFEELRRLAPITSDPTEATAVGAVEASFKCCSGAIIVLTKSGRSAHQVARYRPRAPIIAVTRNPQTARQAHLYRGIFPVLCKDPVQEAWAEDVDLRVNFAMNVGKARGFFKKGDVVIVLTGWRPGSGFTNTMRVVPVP
Summary of the method: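 Reaction: 0.1 nM purified PKM2 with 0.5 mM phosphoenolpyruvate and 0.1 mM ADP, room temperature, 1 h. Readout: luciferase-based ATP luminescence after stop reagent. Activators judged against a 0.3 nM enzyme column.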

[2] = biological target: Alpha-galactosidase (Coffea arabica) (UniProt Q42656); test: Counterscreen for Glucocerebrosidase Inhibitors: qHTS Assay for Coffee Bean alpha-Galactosidase at pH 4.5 (AID 957); further: series mostly up to about 77 µM
Chain of Alpha-galactosidase (Coffea arabica) (Q42656 whole entry, looked up): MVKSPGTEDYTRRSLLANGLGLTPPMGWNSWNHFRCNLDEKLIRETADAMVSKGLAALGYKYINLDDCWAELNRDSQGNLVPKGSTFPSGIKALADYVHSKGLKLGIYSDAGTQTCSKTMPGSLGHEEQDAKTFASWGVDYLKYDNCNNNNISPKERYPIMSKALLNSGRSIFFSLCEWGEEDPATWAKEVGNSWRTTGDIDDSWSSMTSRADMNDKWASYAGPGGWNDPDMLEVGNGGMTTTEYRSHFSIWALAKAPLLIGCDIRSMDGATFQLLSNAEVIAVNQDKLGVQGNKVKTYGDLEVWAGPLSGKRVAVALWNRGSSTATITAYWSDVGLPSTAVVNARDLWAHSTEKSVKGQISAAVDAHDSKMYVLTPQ
Summary of the method: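 Coffee bean alpha-galactosidase 2 nM, substrate 4-MU-alpha-Gal 80 uM, pH 4.5 citrate/Tween-20, 20 min RT. Cpd titration 0.7 nM–77 uM. Stop pH 10, fluorescence 365/440 nm; Hill-equation AC50.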

[3] = biological target: Pyruvate kinase PKM (Homo sapiens) (UniProt P14618); test: qHTS Assay for Inhibitors of Human Muscle Pyruvate Kinase (AID 958)
Summary of the method: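 Enzyme was run at intermediate activity so both inhibitors and activators could be detected. ATP formed from ADP and PEP by 0.1 nM human PKM2 during a 1 h room-temperature incubation was quantified by coupled luciferase luminescence.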

[4] = MultiTox-Fluor Cytotoxicity Assay - LYMP1-003 - Dead Cells (AID 961);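 further: cells exposed to compound for 16 h at 37 °C; nearly all actives have a fitted effect of over 70% in size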
Summary of the method: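 LYMP1-003 lymphoblastoid, 2500 cells/well, 5 hr settle then 16 hr cpd at 37 C; MultiTox-Fluor reagent 60 min RT; Ex/Em 485/520 dead-cell signal; norm. DMSO = 0%, 15 uM tetraoctylammonium bromide = 100%; Hill AC50.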

[5] = MultiTox-Fluor Cytotoxicity Assay - LYMP1-003 - Live Cells (AID 962);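 further: cells exposed to compound for 16 hours at 37 °C; cytotoxic hits lower the live-cell protease signal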
Summary of the method: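 qHTS, 1536-well; 2500 cells/well LYMP1-003; 5 hr 37 C settle; cpd 16 hr 37 C; MultiTox-Fluor reagent 60 min RT; live-cell protease fluor. 405/510; Hill-fit AC50; tetraoctylammonium bromide pos. ctrl.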

[6] = Cell Viability - LYMP1-003 - Assay at 24 hr (AID 963)
Summary of the method: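 Cells seeded at 2500/well, 5 hr at 37 C; compounds added; 24 hr at 37 C; CellTiter-Glo added, 30 min room temperature; luminescence read. Decrease in ATP taken as cytotoxicity, AC50 from Hill modelling.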

[7] = Cell Viability - LYMP1-003 - Assay at 40 hr (AID 964); further: series mostly up to about 92 µM; nearly all actives have a fitted effect of over 60% in size
Summary of the method: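 Cells were seeded at 2500 per well and incubated 5 hr at 37 C. Compounds were added across a concentration series and left 40 hr at 37 C. CellTiter-Glo was added for 30 min at room temperature before luminescence reading.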

[8] = Cell Viability - LYMP2-009 (AID 968); further: nearly all actives have a fitted effect of over 55% in size; further: potency means the concentration at half of the fitted maximal effect
[9] = Cell Viability - LYMP2-011 (AID 969); further: nearly all actives have a fitted effect of over 60% in size; further: potency means the concentration at half of the fitted maximal effect
Summary of the method: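 2500 cells/well, 5 hr 37 C; compound added, 24 hr 37 C; CellTiter-Glo 30 min RT; luminescence. qHTS concentration-response, Hill-equation AC50. Tetraoctylammonium bromide positive control.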

[10] = Cell Viability - LYMP2-013 (AID 970); further: nearly all actives have a fitted effect of over 55% in size; further: potency means the concentration at half of the fitted maximal effect
Summary of the method: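 qHTS; 2500 lymphoblastoid cells/well; 5 hr 37 C settle; cpd 24 hr 37 C; CellTiter-Glo, 30 min RT; luminescence. AC50 = Hill fit.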

[11] = Cell Viability - LYMP2-015 (AID 971); further: nearly all actives have a fitted effect of over 55% in size; further: potency means the concentration at half of the fitted maximal effect
Summary of the method: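 Luminescent ATP read-out (CellTiter-Glo) served as the viability measure after lymphoblastoid cells were exposed to compounds for 24 hours at 37 C. Concentration-response data were fitted with the Hill equation to give AC50.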

[12] = Cell Viability - LYMP2-017 (AID 972); further: nearly all actives have a fitted effect of over 55% in size; further: potency means the concentration at half of the fitted maximal effect
Summary of the method: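 2500 cells/well, 5 h 37 C; cpd 24 h 37 C in complete medium; CellTiter-Glo, 30 min RT; luminescence (ATP). AC50 via Hill fit, qHTS.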

[13] = Cell Viability - LYMP2-019 (AID 973); further: nearly all actives have a fitted effect of over 55% in size; further: potency means the concentration at half of the fitted maximal effect
Summary of the method: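 Luminescent ATP read-out (CellTiter-Glo, 30 min room temperature) served as the viability measure after 24 hr treatment of lymphoblastoid cells at 37 C. Concentration-response data were fitted to the Hill equation for AC50.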

[14] = Cell Viability - LYMP2-021 (AID 974); further: potency means the concentration at half of the fitted maximal effect
Summary of the method: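 Plate 2500 lymphoblastoid cells per well and incubate 5 hr at 37 C. Add compounds over a concentration range and incubate 24 hr at 37 C. Add CellTiter-Glo, wait 30 min at room temperature, read luminescence.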

[15] = Cell Viability - LYMP2-002 (AID 977);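 further: series mostly up to about 92 µM; compound exposure lasted 24 h at 37 °C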
Summary of the method: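 Cytotoxicity is scored as concentration-dependent loss of cellular ATP in a human lymphoblastoid line after 24 hr compound treatment at 37 C. AC50 is obtained by modelling concentration-response data with the Hill equation.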

[16] = MultiTox-Fluor Cytotoxicity Assay - LYMP1-002 - Dead Cells (AID 960);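 further: cells exposed to compound for 16 h at 37 °C; nearly all actives have a fitted effect of over 60% in size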
Summary of the method: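 LYMP1-002 cells 2500/well; 5 hr 37 C pre-incubation; compound 16 hr 37 C; MultiTox-Fluor reagent 60 min RT; dead-cell fluor Ex/Em 485/520. Norm. to DMSO (0%) vs 15 uM tetraoctylammonium bromide (100%); Hill AC50.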

[17] = Cell Viability - LYMP2-004 (AID 966); further: nearly all actives have a fitted effect of over 65% in size
Summary of the method: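 Cells seeded 2500/well, rested 5 hr at 37 C, dosed across a concentration series, incubated 24 hr at 37 C, then CellTiter-Glo added for 30 min at room temperature and luminescence read. Hill fitting gave AC50.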

[18] = Cell Viability - LYMP2-023 (AID 975)
Summary of the method: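 2500 cells/well, 5 hr 37 C; cpd 24 hr 37 C; CellTiter-Glo, 30 min RT; luminescence. qHTS conc-response, Hill fit -> AC50. Pos ctrl tetraoctylammonium bromide.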

[19] = Cell Viability - LYMP2-006 (AID 978); further: series mostly up to about 92 µM; nearly all actives have a fitted effect of over 60% in size
Summary of the method: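 In this cytotoxicity screen, the human lymphoblastoid line grew in complete medium with test compounds for 24 hr at 37 C. Cellular ATP served as the viability signal.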

[20] = biological target: Pyruvate kinase (Leishmania mexicana) (UniProt Q27686); test: qHTS Validation Assay for Activators of Leishmania Mexicana Pyruvate Kinase (AID 959)
Chain of Pyruvate kinase (Leishmania mexicana) (Q27686 2-499 E452W): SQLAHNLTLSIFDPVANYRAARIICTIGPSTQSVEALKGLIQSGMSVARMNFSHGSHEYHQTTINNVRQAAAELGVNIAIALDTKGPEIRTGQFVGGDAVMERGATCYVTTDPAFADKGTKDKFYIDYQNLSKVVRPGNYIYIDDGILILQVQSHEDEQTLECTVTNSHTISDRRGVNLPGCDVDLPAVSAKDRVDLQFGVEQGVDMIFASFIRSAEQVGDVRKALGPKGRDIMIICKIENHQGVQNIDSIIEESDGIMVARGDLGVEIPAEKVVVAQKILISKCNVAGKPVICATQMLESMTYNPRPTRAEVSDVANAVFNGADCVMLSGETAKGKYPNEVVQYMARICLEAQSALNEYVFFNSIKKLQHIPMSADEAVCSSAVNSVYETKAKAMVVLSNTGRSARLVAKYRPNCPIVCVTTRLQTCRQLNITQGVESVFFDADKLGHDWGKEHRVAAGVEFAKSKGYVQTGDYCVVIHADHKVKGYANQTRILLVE
Summary of the method: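 qHTS eight-point titrations against 0.2 nM LmPYK (E451W) in imidazole buffer pH 7.2 with 0.5 mM PEP, 0.1 mM ADP; 1 h, room temperature. Readout: PKLight luminescence, normalized to neutral DMSO wells.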

## CCCn1c(C)c(C(=O)c2ccc3ccccc3c2)c2ccccc21
[1]
  outcome: inactive
[2]
  outcome: inactive

## NC(N)=NOCC[C@H](N)C(=O)O
[1]
  outcome: inactive
[2]
  outcome: inactive

## CN1CCc2cccc(Cl)c2CC1
[1]
  outcome: inactive
[2]
  outcome: inactive

## CC(C)(C)c1cc(C=C(C#N)C#N)cc(C(C)(C)C)c1O
[1]
  outcome: inactive
[2]
  outcome: inactive

## CCCN1CCc2cc(O)cc3c2[C@H]1Cc1ccc(O)c(O)c1-3
[1]
  outcome: inactive
[2]
  outcome: inactive

## N#CC(C#N)=Cc1cc(O)c(O)c(O)c1
[1]
  outcome: inactive
[2]
  outcome: inactive

## CNC(=O)OCC[N+](C)(C)C
[1]
  outcome: inactive
[2]
  outcome: inactive

## c1ccc2cc(CC3=NCCN3)ccc2c1
[1]
  outcome: inactive
[2]
  outcome: inactive

## O=P(O)(O)C(Cl)(Cl)P(=O)(O)O
[1]
  outcome: inactive
[2]
  outcome: inactive

## CCCN(CCC)C1Cc2cc(OC)c(OC)cc2C1
[1]
  outcome: inactive
[2]
  outcome: inactive

## CCN(CCCl)Cc1ccccc1Br
[1]
  outcome: inactive
[2]
  outcome: inactive

## CCCN(CCC)CCc1ccc(O)c(O)c1
[1]
  outcome: inactive
[2]
  outcome: inactive

## CCCN(CCC)[C@@H]1CCc2cccc(O)c2C1
[1]
  outcome: inactive
[2]
  outcome: inactive

## c1ccc2c(c1)[I+]c1ccccc1-2
[1]
  outcome: inactive
[2]
  outcome: inactive

## CC(=O)NBr
[1]
  outcome: inactive
[2]
  outcome: inactive

## C[C@H](N)CN1CCc2ccc(Br)cc21
[1]
  outcome: inactive
[2]
  outcome: inactive

## Cc1[nH]c2ccc(O)cc2c1CCN
[1]
  outcome: inactive
[2]
  outcome: inactive

## C[N+](C)(C)CC#CCN1CCCC1=O
[1]
  outcome: inactive
[2]
  outcome: inactive

## NNC(=O)c1ccc(O)cc1
[1]
  outcome: inactive
[2]
  outcome: inactive

## O=S1(=O)N(CCN2CC=C(c3c[nH]c4cc(F)ccc34)CC2)c2cccc3c2N1CCC3
[1]
  outcome: inactive
[2]
  outcome: inactive

## C[C@@H]1O[C@H](C[N+](C)(C)C)CS1
[1]
  outcome: inactive
[2]
  outcome: inactive

## CCCn1c(=O)c2[nH]c(C3CCCC3)nc2n(CCCOC(=O)c2ccc(S(=O)(=O)F)cc2)c1=O
[1]
  outcome: inactive
[2]
  outcome: inactive

## CP(=O)(O)C1=CCNCC1
[1]
  outcome: inactive
[2]
  outcome: inactive

## c1ccc2c(N3CCNCC3)cccc2c1
[1]
  outcome: inactive
[2]
  outcome: inactive

## NC(=O)CI
[1]
  outcome: inactive

## CCS(=O)(=O)Nc1cccc(C(=C2CCCCC2)c2cnc[nH]2)c1
[1]
  outcome: inactive
[2]
  outcome: inactive

## NCCc1c[nH]c2ccc(C(N)=O)cc12
[1]
  outcome: inactive
[2]
  outcome: inactive

## C[N+](C)(C)CC#CCOC(=O)Nc1cccc(Cl)c1
[1]
  outcome: inactive
[2]
  outcome: inactive

## OCc1cnc[nH]1
[1]
  outcome: inactive
[2]
  outcome: inactive

## N#CCCN
[1]
  outcome: inactive
[2]
  outcome: inactive

## CN1CCc2cc(O)cc3c2[C@H]1Cc1ccc(O)c(O)c1-3
[2]
  outcome: inactive
[3]
  Potency: inactive

## CN1CCC(c2c[nH]c3ccc(O)cc23)CC1
[1]
  outcome: inactive
[2]
  outcome: inactive

## N[C@@H](Cn1oc(=O)[nH]c1=O)C(=O)O
[1]
  outcome: inactive
[2]
  outcome: inactive

## C[N+]1(C)CCN(c2ccccc2)CC1
[1]
  outcome: inactive
[2]
  outcome: inactive

## COc1ccc2[nH]cc(CCN)c2c1
[1]
  outcome: inactive
[2]
  outcome: inactive

## O=[N+]([O-])c1ccc2nc(N3CCNCC3)ccc2c1
[1]
  outcome: inactive
[2]
  outcome: inactive

## CCCN(CCC)CCc1c[nH]c2ccc(C(N)=O)cc12
[1]
  outcome: inactive
[2]
  outcome: inactive

## O=C1C=CC(=O)C=C1
[1]
  outcome: inactive
[2]
  outcome: inactive
[4]
  Potency: inactive
[5]
  Potency: inactive
[6]
  Potency: inactive
[7]
  Potency: inactive
[8]
  Potency: 50.1 µM (active)
[9]
  Potency: 50.1 µM (active)
[10]
  Potency: 39.8 µM (active)
[11]
  Potency: 31.6 µM (active)
[12]
  Potency: 50.1 µM (active)
[13]
  Potency: 50.1 µM (active)
[14]
  Potency: 31.6 µM (active)
[15]
  Potency: inactive

## C[N+]1(C)[C@@H]2CC[C@H]1CC(OC(=O)c1c[nH]c3ccccc13)C2 (some centres undefined)
[1]
  outcome: inactive
[2]
  outcome: inactive

## C[N+](C)(C)CCOC(=O)CBr
[1]
  outcome: inactive
[2]
  outcome: inactive

## Clc1ccc(N2C[C@H]3CC[C@@H](C2)N3)nn1
[1]
  outcome: inactive
[2]
  outcome: inactive

## NCCc1ccc(S(=O)(=O)F)cc1
[1]
  outcome: inactive
[2]
  outcome: inactive

## C[C@@H]1[C@@H]2Cc3ccc(O)cc3[C@@]1(C)CCN2CC1CC1
[1]
  outcome: inactive
[2]
  outcome: inactive

## COc1ccc2[nH]c3c(c2c1)CCNC3
[1]
  outcome: inactive
[2]
  outcome: inactive

## CN(N=O)c1ccc(O)c(O)c1
[2]
  outcome: inactive
[3]
  Potency: inactive

## Cc1sc2ccccc2c1CC1=NCCN1
[1]
  outcome: inactive
[2]
  outcome: inactive

## NCCCP(=O)(O)O
[1]
  outcome: inactive
[2]
  outcome: inactive

## C[N+]1(C)CCC(OC(=O)C(c2ccccc2)c2ccccc2)CC1
[2]
  outcome: inactive

## Clc1cc(I)cc(Cl)c1NC1=NCCN1
[1]
  outcome: inactive
[2]
  outcome: inactive

## NNC(N)=O
[1]
  outcome: inactive
[2]
  outcome: inactive
[16]
  Potency: inactive
[4]
  Potency: inactive
[5]
  Potency: inactive
[6]
  Potency: inactive
[7]
  Potency: inactive
[17]
  Potency: inactive
[8]
  Potency: inactive
[9]
  Potency: inactive
[10]
  Potency: inactive
[11]
  Potency: inactive
[12]
  Potency: inactive
[13]
  Potency: inactive
[14]
  Potency: inactive
[18]
  Potency: inactive
[15]
  Potency: inactive
[19]
  Potency: inactive

## NC(=O)c1cc(N2CC2)c([N+](=O)[O-])cc1[N+](=O)[O-]
[1]
  outcome: inactive
[2]
  outcome: inactive

## O=[N+]([O-])c1cc(O)c(O)c([N+](=O)[O-])c1
[1]
  outcome: inactive
[2]
  outcome: inactive

## COc1ccc2c(c1)/C(=C/c1cnc[nH]1)C(=O)N2
[1]
  outcome: inactive
[2]
  outcome: inactive

## CC(C)NP(=O)(NC(C)C)OP(=O)(NC(C)C)NC(C)C
[1]
  outcome: inactive
[2]
  outcome: inactive

## Nc1ccc(CCN2CCN(c3cccc(C(F)(F)F)c3)CC2)cc1
[1]
  outcome: inactive
[2]
  outcome: inactive

## O=C(O)c1cc[c]([Hg][Cl])cc1
[1]
  outcome: inactive
[2]
  outcome: inactive
[3]
  Potency: 2.51 µM (active)
[20]
  Potency: inactive

## NC(=O)COc1c(F)cc(SCCNS(=O)(=O)c2ccccc2)cc1F
[1]
  outcome: inactive
[2]
  outcome: inactive

## CCCN(CCC)[C@H]1CCc2c(F)ccc(O)c2C1
[1]
  outcome: inactive
[2]
  outcome: inactive

## Cc1c2ccncc2c(C)c2c1[nH]c1ccccc12
[1]
  outcome: inactive
[2]
  outcome: inactive

## O=c1c2ccccc2[se]n1-c1ccccc1
[1]
  outcome: inactive
[3]
  Potency: 10 µM (active)
[20]
  Potency: inactive
